The source of these data is ChEMBL document CHEMBL3988442, “University of Dundee, Small-Polar-MMV Screening Library” (2021).

Design in all cases: scale not given: direction of the effect not stated beside the values
The target in assay [1] is Protein translocase subunit SecA (Escherichia coli (strain K12)) (UniProt P10408). The assay is described as follows: Assay to Identify E. coli SecA ATPase Inhibitors. The assay is classed as functional. Conditions: 30 µM.
Assay [2] addresses T1, Ubiquitin-activating enzyme e1, putative (Leishmania donovani (strain BPK282A1)) (UniProt E9BSI1).
T1 sequence (whole entry): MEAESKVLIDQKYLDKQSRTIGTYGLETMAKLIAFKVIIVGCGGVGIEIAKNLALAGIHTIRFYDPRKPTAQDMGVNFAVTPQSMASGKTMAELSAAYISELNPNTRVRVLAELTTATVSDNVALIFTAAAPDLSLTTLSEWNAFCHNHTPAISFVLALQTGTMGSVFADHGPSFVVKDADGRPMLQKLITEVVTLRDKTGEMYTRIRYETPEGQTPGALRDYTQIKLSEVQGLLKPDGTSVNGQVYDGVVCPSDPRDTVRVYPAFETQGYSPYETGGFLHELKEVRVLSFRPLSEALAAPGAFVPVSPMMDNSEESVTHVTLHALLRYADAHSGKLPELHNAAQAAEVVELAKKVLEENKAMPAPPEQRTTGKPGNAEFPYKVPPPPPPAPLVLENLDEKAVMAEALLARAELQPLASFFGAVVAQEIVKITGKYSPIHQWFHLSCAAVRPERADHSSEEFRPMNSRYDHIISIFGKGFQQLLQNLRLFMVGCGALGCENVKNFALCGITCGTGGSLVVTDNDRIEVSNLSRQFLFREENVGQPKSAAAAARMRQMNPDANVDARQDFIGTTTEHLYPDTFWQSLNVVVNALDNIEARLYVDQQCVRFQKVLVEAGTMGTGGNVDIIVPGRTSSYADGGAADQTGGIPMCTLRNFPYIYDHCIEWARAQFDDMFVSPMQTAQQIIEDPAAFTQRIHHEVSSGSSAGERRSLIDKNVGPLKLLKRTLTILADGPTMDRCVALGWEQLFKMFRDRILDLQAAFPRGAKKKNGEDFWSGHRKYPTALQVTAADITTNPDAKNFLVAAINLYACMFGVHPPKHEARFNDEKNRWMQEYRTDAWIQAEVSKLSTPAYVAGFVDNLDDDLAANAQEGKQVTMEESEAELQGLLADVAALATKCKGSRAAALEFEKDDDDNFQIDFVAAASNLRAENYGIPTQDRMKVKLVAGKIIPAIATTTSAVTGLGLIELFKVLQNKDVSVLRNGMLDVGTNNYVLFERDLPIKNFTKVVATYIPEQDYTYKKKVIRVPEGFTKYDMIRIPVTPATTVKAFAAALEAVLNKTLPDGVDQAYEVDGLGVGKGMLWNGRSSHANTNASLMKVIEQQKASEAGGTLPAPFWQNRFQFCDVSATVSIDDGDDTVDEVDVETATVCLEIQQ
The assay is described as follows: Leishmania donovani Ubiquitin Activating Enzyme (LdE1). The assay is classed as functional. Conditions: 30 µM.

Assay [3] addresses Sialic acid-binding Ig-like lectin 9 (Homo sapiens) (UniProt Q9Y336). The assay is described as follows: Hs-Siglec9 ALPHAscreen SOP 20170721. As to conditions: 10 µM. Background: In Alpha technology, singlet oxygen from a donor bead excites a nearby acceptor bead.
In assay [4] the test system is Trypanosoma cruzi. The assay is described as follows: Trypanosoma cruzi phosphomannomutase and mannose-1-phosphate guanylyltransferase assay. It counts as functional. Conditions: 10 µM.
The target of assay [5] is T2, Arginase-2, mitochondrial (Homo sapiens) (UniProt P78540).
T2 sequence (whole entry): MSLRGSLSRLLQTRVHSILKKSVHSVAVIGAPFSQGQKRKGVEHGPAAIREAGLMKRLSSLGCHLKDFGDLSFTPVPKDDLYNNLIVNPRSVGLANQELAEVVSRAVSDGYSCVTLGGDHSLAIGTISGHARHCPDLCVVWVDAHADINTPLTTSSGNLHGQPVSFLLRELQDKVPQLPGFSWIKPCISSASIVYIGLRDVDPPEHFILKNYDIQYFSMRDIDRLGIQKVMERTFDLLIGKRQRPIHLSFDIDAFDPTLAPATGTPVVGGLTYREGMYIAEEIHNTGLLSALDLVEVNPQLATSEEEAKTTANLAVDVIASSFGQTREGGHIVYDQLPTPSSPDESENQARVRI
The assay is described as follows: in vitro enzyme assay to detect the production of urea directly proportional to the activity of Arginase II. Also: in the data most compounds retested in dose-response had high values. It counts as functional. Conditions: 33.3 µM.

The target in assay [6] is T3, Proteasome subunit beta (Trypanosoma cruzi) (UniProt O96673).
T3 sequence (whole entry): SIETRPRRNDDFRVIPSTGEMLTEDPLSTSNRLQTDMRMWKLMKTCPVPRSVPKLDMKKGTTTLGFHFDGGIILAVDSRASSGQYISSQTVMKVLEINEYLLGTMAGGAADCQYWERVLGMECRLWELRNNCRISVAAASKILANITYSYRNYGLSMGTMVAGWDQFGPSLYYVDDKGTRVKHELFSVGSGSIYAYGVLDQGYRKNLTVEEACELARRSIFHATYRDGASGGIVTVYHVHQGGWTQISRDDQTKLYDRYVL
The assay is described as follows: Trypanosoma cruzi proteasome chymotrypsin-like activity (TcProtChymo) assay. Also: in the data most compounds retested in dose-response had high values. The assay is classed as functional. Conditions: 9.37 µM.

For assay [7], the species on record is Homo sapiens. The assay is described as follows: To identify inhibition of the IFN signalling (Jak-Stat) pathway via expression of an eGFP reporter gene under the control of an IFN-stimulated response element (ISRE) containing MxA promoter. It counts as functional. As to conditions: 30 µM. For orientation: Reporter assays use an easily measured gene product as a stand-in for the process of interest.

Assay [8] deals with T4, Tyrosyl-tRNA synthetase, putative (Trypanosoma cruzi (strain CL Brener)) (UniProt Q4DSP6).
T4 sequence (whole entry): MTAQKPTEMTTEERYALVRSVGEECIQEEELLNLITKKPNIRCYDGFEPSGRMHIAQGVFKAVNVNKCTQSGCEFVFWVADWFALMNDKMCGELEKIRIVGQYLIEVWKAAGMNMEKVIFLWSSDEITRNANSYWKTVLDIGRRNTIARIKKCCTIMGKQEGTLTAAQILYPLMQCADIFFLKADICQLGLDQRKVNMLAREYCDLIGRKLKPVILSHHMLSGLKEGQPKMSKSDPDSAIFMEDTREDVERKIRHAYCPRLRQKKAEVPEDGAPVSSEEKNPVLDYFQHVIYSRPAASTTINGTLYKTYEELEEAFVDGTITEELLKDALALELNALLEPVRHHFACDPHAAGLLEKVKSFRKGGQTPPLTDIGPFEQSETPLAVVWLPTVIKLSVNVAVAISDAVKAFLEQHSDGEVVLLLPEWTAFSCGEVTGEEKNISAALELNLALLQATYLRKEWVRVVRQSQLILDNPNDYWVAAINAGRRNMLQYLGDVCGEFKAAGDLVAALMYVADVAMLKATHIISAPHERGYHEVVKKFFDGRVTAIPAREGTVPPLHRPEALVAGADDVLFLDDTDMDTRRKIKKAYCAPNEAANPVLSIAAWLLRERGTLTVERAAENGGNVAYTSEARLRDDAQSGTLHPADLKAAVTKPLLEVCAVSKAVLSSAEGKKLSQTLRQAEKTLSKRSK
The assay is described as follows: Trypanosoma cruzi tyrosyl tRNA synthetase (TcYRS) _High Tyrosine SOP. Also: in the data most compounds retested in dose-response had high values. The assay is classed as functional. As to conditions: 30 µM.

Assay [9] addresses T4, Tyrosyl-tRNA synthetase, putative (Trypanosoma cruzi (strain CL Brener)). The assay is described as follows: Trypanosoma cruzi tyrosyl tRNA synthetase (TcYRS) SOP. The assay is classed as functional. Conditions: 30 µM.
The target in assay [10] is Chromo domain-containing protein 1 (Saccharomyces cerevisiae (strain ATCC 204508 / S288c) (Baker's yeast)) (UniProt P32657). The assay is described as follows: ScCHD-1 Enzyme Inhibition Assay. Also: in the data most compounds retested in dose-response had high values. The assay is classed as functional. As to conditions: 30 µM.

For some assays here: Entries with a potency or affinity are not part of this list.

Sequence of Protein translocase subunit SecA (Escherichia coli (strain K12)) (P10408 whole entry): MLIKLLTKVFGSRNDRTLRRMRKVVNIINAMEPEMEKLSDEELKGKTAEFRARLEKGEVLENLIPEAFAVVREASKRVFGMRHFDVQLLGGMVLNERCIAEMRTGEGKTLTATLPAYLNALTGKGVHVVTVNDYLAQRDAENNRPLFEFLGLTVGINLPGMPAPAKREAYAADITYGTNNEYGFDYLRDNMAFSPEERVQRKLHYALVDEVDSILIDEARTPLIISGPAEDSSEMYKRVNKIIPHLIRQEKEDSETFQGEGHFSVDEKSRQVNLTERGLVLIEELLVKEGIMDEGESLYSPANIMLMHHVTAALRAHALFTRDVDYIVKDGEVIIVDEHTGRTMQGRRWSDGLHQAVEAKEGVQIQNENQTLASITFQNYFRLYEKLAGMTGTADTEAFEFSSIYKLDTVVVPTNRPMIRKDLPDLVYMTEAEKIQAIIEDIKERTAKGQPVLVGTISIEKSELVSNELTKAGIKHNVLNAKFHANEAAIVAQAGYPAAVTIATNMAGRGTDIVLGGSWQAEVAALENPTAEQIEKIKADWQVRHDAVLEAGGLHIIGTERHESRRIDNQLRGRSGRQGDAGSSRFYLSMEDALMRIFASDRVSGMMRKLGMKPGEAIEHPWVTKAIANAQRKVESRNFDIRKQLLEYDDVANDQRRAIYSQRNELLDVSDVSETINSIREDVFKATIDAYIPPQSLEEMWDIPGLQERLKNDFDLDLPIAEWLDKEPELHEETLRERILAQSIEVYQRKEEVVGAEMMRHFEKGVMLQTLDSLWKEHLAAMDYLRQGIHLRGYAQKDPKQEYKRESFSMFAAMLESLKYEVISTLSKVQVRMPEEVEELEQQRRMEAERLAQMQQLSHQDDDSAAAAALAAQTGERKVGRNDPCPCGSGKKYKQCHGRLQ
Sequence of Sialic acid-binding Ig-like lectin 9 (Homo sapiens) (Q9Y336 whole entry): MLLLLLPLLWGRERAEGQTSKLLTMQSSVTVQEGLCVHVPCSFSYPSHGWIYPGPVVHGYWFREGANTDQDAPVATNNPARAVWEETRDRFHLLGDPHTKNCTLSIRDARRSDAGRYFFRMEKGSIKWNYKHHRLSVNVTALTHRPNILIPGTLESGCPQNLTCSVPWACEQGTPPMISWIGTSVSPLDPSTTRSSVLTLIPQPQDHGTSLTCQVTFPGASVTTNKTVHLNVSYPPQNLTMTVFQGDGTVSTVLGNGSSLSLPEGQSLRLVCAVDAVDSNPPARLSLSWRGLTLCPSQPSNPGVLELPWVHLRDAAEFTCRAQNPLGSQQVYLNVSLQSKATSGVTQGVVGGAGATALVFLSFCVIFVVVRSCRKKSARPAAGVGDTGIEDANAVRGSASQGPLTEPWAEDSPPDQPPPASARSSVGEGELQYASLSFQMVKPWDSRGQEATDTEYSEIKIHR
Sequence of Chromo domain-containing protein 1 (Saccharomyces cerevisiae (strain ATCC 204508 / S288c) (Baker's yeast)) (P32657 whole entry, the tested form may be a part): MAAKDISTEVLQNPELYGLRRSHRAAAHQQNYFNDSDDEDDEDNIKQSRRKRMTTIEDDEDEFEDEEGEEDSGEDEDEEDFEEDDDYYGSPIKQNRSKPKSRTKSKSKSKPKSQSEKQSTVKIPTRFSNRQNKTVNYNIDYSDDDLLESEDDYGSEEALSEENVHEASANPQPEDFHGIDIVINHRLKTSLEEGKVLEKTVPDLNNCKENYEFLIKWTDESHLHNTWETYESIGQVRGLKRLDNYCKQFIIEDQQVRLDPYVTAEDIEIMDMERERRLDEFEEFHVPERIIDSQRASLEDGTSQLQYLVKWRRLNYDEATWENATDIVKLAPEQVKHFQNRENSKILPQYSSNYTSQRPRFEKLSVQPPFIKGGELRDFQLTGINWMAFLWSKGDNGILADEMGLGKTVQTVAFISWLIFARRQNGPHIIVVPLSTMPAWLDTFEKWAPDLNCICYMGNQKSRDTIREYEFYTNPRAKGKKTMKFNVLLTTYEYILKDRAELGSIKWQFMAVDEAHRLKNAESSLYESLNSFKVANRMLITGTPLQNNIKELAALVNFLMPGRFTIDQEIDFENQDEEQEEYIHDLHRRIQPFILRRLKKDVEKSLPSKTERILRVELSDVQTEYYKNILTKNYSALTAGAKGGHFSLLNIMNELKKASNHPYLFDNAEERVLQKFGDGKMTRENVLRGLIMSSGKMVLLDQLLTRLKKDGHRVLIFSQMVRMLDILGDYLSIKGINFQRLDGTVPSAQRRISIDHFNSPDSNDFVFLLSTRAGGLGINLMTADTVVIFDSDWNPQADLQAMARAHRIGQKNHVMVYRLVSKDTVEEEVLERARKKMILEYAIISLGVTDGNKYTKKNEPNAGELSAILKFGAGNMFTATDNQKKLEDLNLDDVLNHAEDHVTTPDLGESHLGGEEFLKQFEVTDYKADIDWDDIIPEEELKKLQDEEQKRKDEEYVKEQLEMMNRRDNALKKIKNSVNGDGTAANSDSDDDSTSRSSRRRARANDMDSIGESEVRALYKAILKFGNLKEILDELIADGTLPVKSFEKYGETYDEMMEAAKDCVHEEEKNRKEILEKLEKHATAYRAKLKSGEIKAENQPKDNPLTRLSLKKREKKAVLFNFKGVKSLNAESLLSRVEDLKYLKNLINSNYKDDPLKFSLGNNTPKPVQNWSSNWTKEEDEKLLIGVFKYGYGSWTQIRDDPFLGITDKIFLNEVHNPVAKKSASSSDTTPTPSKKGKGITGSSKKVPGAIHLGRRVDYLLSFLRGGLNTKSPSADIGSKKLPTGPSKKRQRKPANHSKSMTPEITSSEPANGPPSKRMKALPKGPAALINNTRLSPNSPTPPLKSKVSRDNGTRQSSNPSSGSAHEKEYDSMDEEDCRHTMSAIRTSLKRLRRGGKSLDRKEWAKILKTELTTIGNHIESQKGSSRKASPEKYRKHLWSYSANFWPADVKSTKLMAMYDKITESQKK

As to `Cc1[nH]c2ccccc2c1-c1ccnc(NC[C@H](O)CO)n1`, the Percent Effect is -3.38% in assay [1]; 5.33% in [2]; -5% in assay [3]; -8.23% in assay [4]; -5.32% in assay [5]; 8.23% in assay [6]. In addition, the Percent Effect in assay [7] is 23.4%; in assay [8], -1.58%; in [9], -7.69%; in assay [10], -13.5%.
In the case of `O=C(N1CCC(Nc2cccnn2)CC1)C1(c2ccc(F)cc2)CC1`, the Percent Effect was -2.8% in [1]; 7.79% in assay [2]; 9.36% in assay [3]; -1.68% in assay [4]; -2.25% in assay [5]; 1.4% in assay [6]. Further, the Percent Effect in assay [7] is 10.5%; in [8], 4.9%; in [9], 9.41%; in [10], -1.2%.
With `Cn1ccc(CN2CCC(NC(=O)NC3CCCCC3)CC2)cc1=O`, the Percent Effect was -2.35% in assay [1]; 10.3% in assay [2]; 10.4% in assay [3]; -2.16% in assay [4]; 6.15% in assay [5]; -1.28% in assay [6]. Further, the Percent Effect in assay [7] is 27.9%; in assay [8] it was 4.31%; in assay [9], 10.8%; in assay [10], -1.97%.
In the case of `O=C1COC2(CCN(C(=O)c3ccco3)CC2)CN1Cc1cccnc1`, the Percent Effect in assay [1] was -3.74%; in assay [2], 14.3%; in assay [3], -1.08%; in assay [4], -2.25%; in assay [5], -0.457%; in assay [6], 3.86%. Also, the Percent Effect in assay [7] is -5.38%; in [8], 7.73%; in [9] it was 15%; in [10] it was -5.67%.
`O=C(C1CCOC1)N1CCc2ncc(CNc3ccccn3)n2CC1` (stereo not given): the Percent Effect in [1] is -0.228%; in [2], 1.3%; in assay [3], 8.26%; in assay [4], -0.682%; in assay [5], -1.62%; in assay [6] it was 6.8%. In addition, the Percent Effect in assay [7] is 4.98%; in [8], 3.68%; in [9] it was 5.13%; in assay [10] it was -14.8%.
Turning to `CC(=O)N1N=C(c2ccccc2)OC1C(=O)NCCc1cccc(Cl)c1` (stereo not given), the Percent Effect was 4.91% in [1]; 6.67% in [2]; -6.99% in assay [3]; -2.56% in [4]; 2.65% in assay [5]; 8.05% in [6]. In addition, the Percent Effect is 8.59% in [7], 0% in assay [8], 10% in assay [9] and -24.5% in assay [10].
Take `CN(C)CCCn1ccnc1C1CCCN(c2cc(N)ncn2)C1` (stereo not given): the Percent Effect was -10.5% in assay [1]; 2.7% in assay [2]; 2.22% in assay [3]; -3.59% in [4]; -2.45% in assay [5]; 4.97% in [6]. Moreover, the Percent Effect is -11% in [7], 7.98% in assay [8], 4.88% in assay [9] and 4.53% in [10].
In the case of `O=C(CC1CC1)N1C[C@@H]2CCN(c3cnccn3)C[C@@H]2C1`, the Percent Effect in [1] was -1.69%; in [2] it was 14.3%; in [3], 4.05%; in assay [4], 1.69%; in assay [5], 0.913%; in [6], 5.06%. In addition, the Percent Effect in [7] was 16.8%; in assay [8], 5.8%; in [9], 15%; in [10] it was -3.72%.
In the case of `CNC(=O)CN1CCCC12CCN(C(=O)c1ccc(F)cc1)CC2`, the Percent Effect in assay [1] was -1.29%; in assay [2], 1.3%; in assay [3] it was -0.371%; in [4], -6.75%; in assay [5], 3.2%; in assay [6] it was 8.33%. Besides, the Percent Effect is 22.8% in [7], -0.966% in assay [8], -5% in assay [9] and -4.71% in [10].
As to `Cc1n[nH]c(C)c1C1COCCN1C(=O)c1ccccc1` (stereo not given), the Percent Effect in assay [1] is 0.213%; in assay [2], -2.56%; in [3], 15%; in assay [4], -3.47%; in [5] it was 8.61%; in assay [6], 3.67%. In addition, the Percent Effect in assay [7] is 20.7%; in [8], -1.44%; in assay [9] it was -1.21%; in assay [10], -0.727%.
For the molecule `Cc1ccc(Cl)cc1N1CCC(CNC(=O)CC(F)(F)F)C1` (stereo not given), the Percent Effect is -3.87% in assay [1]; -2.56% in [2]; -7.65% in [3]; -2.54% in assay [4]; 1.23% in assay [5]; 7.25% in [6]. Further, the Percent Effect is 38.9% in assay [7], -0.478% in assay [8], -3.61% in [9] and 0.808% in [10].
